# Assay outcomes (PubChem)
# HT1080NT lethal = kills 2HG-producing HT-1080-NT fibrosarcoma cells; HT-1080-NT fibrosarcoma viability, CellTiter-Glo ATP luminescence, 48 h; Potency, µM (series often up to 46.1 µM), for inactives: at the top dose activity, negative = less viability, most hits filed as cytotoxic; 360,000 compounds, 1.6% hits;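 also: NT is the 2HG producing partner of a matched IDH1 knockdown line; potency is read from the fitted curve at half-maximal effect; 0% = DMSO-treated cells and -100% = media-only wells without cells; nearly all actives have a fitted effect of over 55% in size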
#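 HT-1080-NT; 750 cells/well; 5% FBS RPMI; 48 h compound, 37 degrees C; CellTiter-Glo luminescence; curve fitting and curve-class assignment.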
# IL1B secr inh = inhibitors of inflammasome signaling (IL-1 beta secretion); activity change, % at 57.5 µM; 360,000 compounds, 4.7% hits; THP-1 LPS/ATP IL-1B secretion, AlphaLISA, 16 h; stronger effect = lower value; in the data active = activity change below about -50%; inconclusive = mostly about -30% to -49%; also: % is scaled to controls: 0 for no effect and ±100 for the full control effect
#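 Secreted IL-1B measured by AlphaLISA bead assay after 16 h compound exposure of THP-1 cells; compounds (final up to 57.5 uM) added 1 h before LPS (250 ng/mL) and ATP (1.25 mM) stimulation; lower signal means less secretion.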
# TGFb inhibitor = TGF-b pathway inhibition | HepG2 CAGA-GFP TGF-b/SMAD3 reporter, GFP fluorescence, 18 h; TGF-beta stimulated, 500 pg/mL final | Potency, µM (top dose mostly 46.1 µM), inactives show at the top dose activity, negative = inhibition, actives largely listed as inhibitors | 410,000 compounds, 1.2% hits | AID 588855; also: potency is read from the fitted curve at half-maximal effect; % is scaled to controls: 0 for no effect and ±100 for the full control effect; nearly all actives have a fitted effect of over 65% in size
#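 Smad-responsive CAGA-GFP expression was quantified in HEPG2 cells exposed to compounds and 500 pg/mL final TGF-beta for 18 h at 37 degrees C; unstimulated wells defined full inhibition.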
# HepG2 tox = counter-screen for TGF-b inhibitors: cytotoxicity in HepG2 cells | HepG2 CAGA-GFP viability, ATP luminescence, 18 h | Potency, µM (doses to about 46.1 µM), without a hit: at the top dose activity change, negative = cytotoxicity, most hits filed as cytotoxic | 410,000 compounds, 0.76% hits | AID 588856; also: potency is read from the fitted curve at half-maximal effect
#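 CellTiter-Glo luminescence gave cytotoxicity after 18 hours at 37 degrees C. The cells were HepG2 CAGA-GFP in 1% FBS DMEM, stimulated with 500 pg/mL TGF-beta after compound addition. %Activity was normalised to no-cell wells (complete cell-killing) and DMSO (no toxicity), and curves were fitted and classified.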
# HT1080 IDH1KD tx = kills HT-1080 cells with IDH1 knockdown. HT-1080 IDH1 knockdown viability, ATP luminescence, 48 h. Potency, µM (doses to about 46.1 µM), without a hit: at the highest dose activity, negative = toxicity, most hits filed as cytotoxic. 360,000 compounds, 2% hits;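 also: potency is read from the fitted curve at half-maximal effect; 0% = DMSO wells and -100% = cell-free medium wells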
#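 In this qHTS, HT-1080 cells depleted of IDH1 are exposed for 48 h at 37 °C to compound titrations. Toxicity is scored from CellTiter-Glo luminescence, with DMSO as full viability and medium alone as none.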
# Giardia kill = Giardia lamblia killing. Giardia lamblia trophozoite viability. activity change, % at 7.66 µM, hits read low. 340,000 compounds, 0.15% hits; in the data active = activity change below about -80%; inconclusive = between about -30% and that limit;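 also: parasites exposed to compound for two days anaerobically before the ATP read; % is scaled to controls: 0 for no effect and ±100 for the full control effect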
#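 Each well holds 100 Giardia trophozoites and compound. After two days (48 hrs) at 37 deg C in anaerobic conditions, ATP is quantified by luminescence.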
# An asterisk follows results filed as active; ? = inconclusive; . = not tested or not shown; [ ] = another dose, or the depositor's remark. Only some compounds are listed: those with a hit (about 6.5% of all), similar ones and a draw of the others. Unless noted, calls follow the shape of the dose curve; as a rule, active = well fitted curve in the direction sought with a large enough effect; inconclusive = small, poorly fitted or top-dose-only effect, or another doubt; inactive = no such curve, though single readings can be large; an effect the other way counts as inactive or inconclusive.
SMILES,HT1080NT lethal,IL1B secr inh,TGFb inhibitor,HepG2 tox,HT1080 IDH1KD tx,Giardia kill
O=C(c1ccc2c(c1)N(Cc1ccc(F)cc1Cl)C(=O)c1ccccc1S2)N1CCC2(CC1)OCCO2,.,.,11µM*,-19%,.,.
Nc1nonc1OCCCCOc1nonc1N,15%,-18,-19%,-6%,-1%,-8
COc1ccccc1CN1CCCC(C(=O)c2ccccc2OC)C1 (centres undefined),-15%,-11,12%,-20%,-14%,-5
CN(C)CC(C(=O)Cc1ccccc1)c1ccccc1 (centres undefined),16µM*,-96*,?,-102%,8.2µM*,3
CN1CCC(n2nccc2N)CC1,19%,16,-5%,0%,18%,18
CC(N)Cc1cn(Cc2ccccc2)c2ccccc12 (centres undefined),?,-90*,?,-50%,?,-12
O=P(Nc1ccccc1)(Oc1ccccc1)Oc1ccccc1,-6%,-29,?,-9%,-5%,-13
CC1(C)CSC(=NCc2ccccc2)N1,2%,21,8.9µM*,-32%,-3%,0
Cn1c(O)c(C2=NN(C(=O)CCl)C(c3ccccc3)C2)c(=O)n(C)c1=O (centres undefined),-8%,3,-14%,-1%,-13%,-10
Cc1ccc(N2C(=O)NC(=O)/C(=C\C=C\c3ccco3)C2=O)cc1,?,-97*,?,-50%,?,-2
Nc1ccc(-c2ccccc2)cc1,.,-5,14%,1%,.,-8
COC(=O)C1=C(c2c(C)noc2C)C[C@@H]2CC[C@H]1N2C(=O)NCCOc1ccccc1,7%,15,7%,3%,13%,5
COC[C@H]1OC(=O)c2coc3c2[C@@]1(C)C1=C(C3=O)[C@@H]2CCC(=O)[C@@]2(C)C[C@H]1OC(C)=O,?,-101*,?,-28%,23µM*,-1
COc1ccc(NC(=O)c2cn(CCC#N)nc2-c2cccc([N+](=O)[O-])c2)cc1,-21%,-9,9%,8%,1%,-12
CCCCOP(=O)(OCCCC)C(Nc1ccc(C(=O)OCC)cc1)c1ccncc1 (centres undefined),?,-65*,?,-25%,-10%,6
CN(Cc1cccc(-c2ccncc2)c1)C(=O)Oc1ccccc1Cl,-17%,18,.,.,-29%,.
O=C(Nc1ccc(F)cc1F)c1cccn(Cc2ccccc2)c1=O,-7%,-15,2%,-13%,-24%,1
O=C(C(=C1N(Cc2ccc(Cl)nc2)CCN1Cc1ccc(Cl)nc1)[N+](=O)[O-])C(Cl)Cl,-2%,-71*,-13%,-23%,-1%,16
COc1cc2c(cc1/C=C/[N+](=O)[O-])OCO2,4.1µM*,-11,?,-61%,8.2µM*,18
Cc1cc(=O)oc2cc(OCC(=O)N3CCN(Cc4ccccc4)CC3)ccc12,7%,-7,1%,-16%,9%,-1
CCCCn1c(O)c(C(=O)/C=C/c2ccc3c(c2)OCO3)c(=O)[nH]c1=O,-3%,-73*,11%,24%,-2%,13
COc1ccc(NC(=O)N2CCN(c3nc(-c4cccc(OC)c4)cs3)CC2)cc1,-10%,-93*,-8%,-26%,?,6
O=C1NC(=S)N(c2ccc(Cl)cc2)C(=O)/C1=C/N1CCN(C(=O)c2ccco2)CC1,7%,14,6%,3%,9%,11
NS(=O)(=O)c1ccc(N=Cc2c(O)n(C3CCCCC3)c(=O)n(C3CCCCC3)c2=O)cc1,?,-100*,16µM*,-111%,?,0
Brc1ccc(-[n+]2c(-c3ccccc3)cc(-c3ccccc3)cc2-c2ccccc2)cc1,16µM*,-83*,?,-39%,13µM*,-8
SMILES,HT1080NT lethal,IL1B secr inh,TGFb inhibitor,HepG2 tox,HT1080 IDH1KD tx,Giardia kill
CC(C)N1C(=O)CC2(CC[N+](C)(CCOC(=O)C(O)(c3ccccc3)c3ccccc3)CC2)C1=O (centres undefined),12%,0,5%,4%,14%,12
CCOc1cc2c(cc1OCC)-n1cccc1C(c1ccccc1OC)NC2 (centres undefined),-19%,-85*,0%,-11%,-16%,-6
CC(C)c1ccc(NC(=O)Nc2nc(C(N)CCc3ccccc3)cs2)cc1 (centres undefined),?,-106*,?,7.9µM*,13µM*,.
COC(=O)C1CN(C#N)N(c2ccc(Cl)cc2)C12c1ccccc1-c1ccccc12 (centres undefined),3.3µM*,-97*,5µM*,3.5µM*,3.7µM*,-7
CC(C)CNC(=O)c1c(N)n(Cc2ccc3c(c2)OCO3)c2nc3ccccc3nc12,21µM*,?,16µM*,-94%,16µM*,-15
CN1CC(C(=O)c2ccc(Cl)cc2)C(c2ccccc2F)C1 (centres undefined),-1%,?,0%,-15%,-12%,-2
CC(C)(C)c1ccc(C(=O)Nc2ccc(NC(=O)c3ccco3)cc2)cc1,10µM*,7,?,-40%,10µM*,4
Cc1cc(/C=C2\C(=O)NC(=O)N(c3ccc(Cl)cc3)C2=O)c(C)n1-c1sc2c(c1C#N)CCCC2,-14%,-26,3.5µM*,-47%,?,13
COc1ccc(OC)c(N2C(=O)/C(=C/c3ccco3)C(=O)NC2=S)c1,-3%,15,-11%,-11%,-3%,0
C[n+]1c(-c2ccccc2)cc(CCCCc2cc(-c3ccccc3)[n+](C)c(-c3ccccc3)c2)cc1-c1ccccc1,?,-100*,0%,-22%,?,-1
